Screens as filed in PubChem.
MRP resist rev: MRP-mediated drug resistance reversal | H69AR cells + 2 uM doxorubicin, CellTiter-Glo, 72 h | differential viability (reversal), % at 10 µM | 0.04% of 85,000 active;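 active = viability drop by adding the cancer drug above about 55%, with treated viability meeting a 40% cutoff, limit read from the data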;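 note: larger differential means the compound sensitizes cells more to doxorubicin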
S1P2 ag: agonists of human S1P2 receptor. O95136. S1P2-expressing cell line, agonist reporter read-out. activation, % at 4.5 µM. 0.46% of 97,000 active. AID 729; in the data active = activation above about 16%
Target sequence (O95136 whole entry, looked up): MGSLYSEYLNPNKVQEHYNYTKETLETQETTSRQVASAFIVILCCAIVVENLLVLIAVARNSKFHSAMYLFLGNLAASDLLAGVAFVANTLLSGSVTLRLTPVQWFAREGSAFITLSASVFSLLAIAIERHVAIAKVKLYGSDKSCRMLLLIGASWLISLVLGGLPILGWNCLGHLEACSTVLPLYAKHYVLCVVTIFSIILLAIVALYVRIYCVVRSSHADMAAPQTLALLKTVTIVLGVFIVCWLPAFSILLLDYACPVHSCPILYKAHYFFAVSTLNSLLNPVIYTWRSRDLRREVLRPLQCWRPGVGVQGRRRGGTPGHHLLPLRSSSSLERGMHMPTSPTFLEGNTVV
S1P2 antag: S1P2 (human) receptor antagonism | O95136 | AID 736 | inhibition, % at 5 µM | cell-based S1P2 antagonist assay, inhibition at 5 uM | 0.21% of 97,000 active; in the data active = inhibition above about 45%;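 note: CRE beta-lactamase reporter cells expressing human S1P2 stimulated with S1P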
GALR2 agonist: GALR2 (human) receptor agonism. 0.48% of 140,000 active. activation, % (concentration not given with the values). AID 803. GALR2-expressing cells, agonist activation read-out; in the data active = activation above about 5%, passing the limit was not always enough
Target sequence (O43603 whole entry, looked up): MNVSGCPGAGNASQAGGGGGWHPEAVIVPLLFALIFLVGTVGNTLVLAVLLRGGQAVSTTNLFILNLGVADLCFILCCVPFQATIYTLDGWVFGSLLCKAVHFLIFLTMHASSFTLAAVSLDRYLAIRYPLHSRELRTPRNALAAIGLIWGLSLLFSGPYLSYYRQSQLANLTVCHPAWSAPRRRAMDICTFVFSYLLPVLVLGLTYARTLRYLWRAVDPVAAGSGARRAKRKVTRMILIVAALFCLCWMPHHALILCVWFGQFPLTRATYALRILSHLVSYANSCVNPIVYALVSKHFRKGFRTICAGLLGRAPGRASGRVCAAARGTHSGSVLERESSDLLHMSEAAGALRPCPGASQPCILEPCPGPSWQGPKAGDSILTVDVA
MRP-1 activ: activates MRP-1; H69AR cells + doxorubicin, viability rescue, CellTiter-Glo; viability increase, % at 10 µM; 0.61% of 140,000 active; AID 799;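 active = viability gain under doxorubicin at or above a set limit, the compound median plus 3 SD, cut at about 4.7% in these data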;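 note: MRP-1 overexpressing cells given doxorubicin 25 µM after compound pretreatment; 18-22 h compound pretreatment then 72 h with doxorubicin before readout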
GALR2 antag: antagonists of human galanin receptor 2 (GALR2) | GALR2-expressing cells, antagonist mode | inhibition, % at 4 µM | AID 828 | O43603 | 0.39% of 140,000 active; in the data active = inhibition above about 27%;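 note: cells stimulated with galanin 1-16 at roughly its EC80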
Each line names hits and unclear results; the compound was inactive in the other large screens. Rows were chosen to be rich in hits. Some 1.8% of all compounds tested hit in one or more screens of this group.

CCOC(=O)c1ccc(NC(=O)CN2C(=O)CCC2=O)cc1	none
CCOCCCn1c(=NC(C)=O)c(C(=O)OCC)cc2c(=O)n3ccccc3nc21	S1P2 ag 19, GALR2 agonist 7.8
C=CCc1c(C)nc(-c2ccccc2)nc1N/N=C/c1ccccc1	MRP-1 activ 8.5 (no result: MRP resist rev, S1P2 ag, S1P2 antag)
Cc1nnc(NC(=O)NC(C)N2C(=O)C3C4C=CC(C4)C3C2=O)s1 (stereo not drawn)	none (no result: MRP resist rev)
O=C(CSc1nc2cc(Cl)ccc2s1)c1ccco1	none (no result: S1P2 ag, S1P2 antag)
CCOc1ccc(/C=N/N2C(=O)C(CC(=O)Nc3ccc(F)cc3F)SC2=NC)cc1OC (stereo not drawn)	GALR2 agonist 6.0 (no result: MRP resist rev, S1P2 ag, S1P2 antag)
CC1CN(c2nc3c(c(=O)n(Cc4ccc(Cl)cc4)c(=O)n3C)n2C)CC(C)O1 (stereo not drawn)	MRP resist rev 57
CCN(CC)c1ncnc2c1[nH]c1ccccc12	none
CCCCC(CC)C(=O)NCCc1ccc(S(N)(=O)=O)cc1 (stereo not drawn)	none
CCCCNS(=O)(=O)c1ccc(OC)cc1	none (no result: MRP resist rev)
Cc1ccccc1OCc1nnc(SCC(=O)Nc2c(C)n(C)n(-c3ccccc3)c2=O)n1-c1ccccc1	none (no result: MRP resist rev, S1P2 ag, S1P2 antag)
Cc1cnn(-c2cc(Oc3ccccc3)ncn2)c1	MRP-1 activ 4.8
CCn1c2ccccc2c2cc(NC(=O)CSc3nnc(-c4cccc(Cl)c4)o3)ccc21	none (no result: MRP resist rev)
CN(C(=O)Nc1ccccc1)C1CCS(=O)(=O)C1 (stereo not drawn)	none
N#CCSc1nc2ccc(N3CCCCC3)cc2c(=O)n1Cc1ccccc1	MRP-1 activ 4.8
Cc1c(C(=O)N/N=C/c2ccccc2)[nH]c2ccc(Cl)cc12	none (no result: MRP resist rev, S1P2 ag, S1P2 antag)
O=C(CN1C(=O)NC2(CCCCCC2)C1=O)N1CCC(Cc2ccccc2)CC1	none
CCOc1ccc(-c2nc(C#N)c(N3CCCCCC3)o2)cc1	MRP-1 activ 5.7
COc1ccc(C(C)=O)cc1CSc1nc2ccccc2c(=O)n1-c1ccccc1	GALR2 agonist 5.0 (no result: MRP resist rev, S1P2 ag, S1P2 antag)
O=C(Cn1cnc2c(nnn2Cc2ccc(F)cc2)c1=O)NCc1ccco1	S1P2 ag 33
CCCOc1ccc(Cn2c(=O)oc3ccc(C)cc32)cc1OC	S1P2 ag 29 (no result: MRP resist rev)
CCOC(=O)N1CCN(C(=O)CSc2nc3c(c(=O)n2-c2ccccc2OC)SCC3)CC1	MRP resist rev 57
CS(=O)(=O)N(Cc1ccccc1)c1ccc(C(=O)Nc2ccccc2Sc2ccccc2)cc1	none (no result: MRP resist rev, S1P2 ag, S1P2 antag)
CCCCOC(=O)Nc1ccc(C(C)C)cc1	MRP-1 activ 6.0
COc1nc(OCCNC(C)=O)nc(N(C)C)n1	none
CCN(CC)S(=O)(=O)c1ccc(Cl)c(NC(=O)COc2ccccc2[N+](=O)[O-])c1	none (no result: MRP resist rev, S1P2 ag, S1P2 antag)
O=C(O)C1CC=CCC1C(=O)N1CCN(c2nc(-c3ccccc3)c3ccccc3n2)CC1 (stereo not drawn)	S1P2 ag 21.1
COc1ccc2[nH]c(=O)c3c(c2c1)OC(C)(C)C=C3	S1P2 antag 57.0
O=C(O)CCCC(=O)N1CCN(c2nc(-c3ccccc3)c3ccccc3n2)CC1	S1P2 ag 37.9
CCc1ccc(NC(=O)N(Cc2cccnc2)Cc2ccco2)cc1	none
Cc1sc2ncnc(NCC3(N4CCOCC4)CCCCC3)c2c1C	none
O=C(CC1SC(=O)N(Cc2ccc(Cl)cc2)C1=O)Nc1nccs1 (stereo not drawn)	MRP-1 activ 12 (no result: MRP resist rev, S1P2 ag, S1P2 antag)
COC(=O)C1=CN(C(C)C)C=C(C(=O)OC)C1c1cccc(OC)c1	GALR2 agonist 21
N=c1c(C(=O)NCc2ccc(F)cc2)cc2c(=O)n3ccccc3nc2n1CC1CCCO1 (stereo not drawn)	S1P2 ag 31, GALR2 agonist 14 (no result: MRP resist rev)
COC(=O)c1c(NC(=O)C2Cc3ccccc3C(=O)O2)sc2c1CCCC2 (stereo not drawn)	none (no result: MRP resist rev, S1P2 ag, S1P2 antag)
Cc1ccc(CCc2nnc(SCC(=O)Nc3cc(Cl)ccc3Cl)n2-c2ccccc2)o1	none (no result: MRP resist rev, S1P2 ag, S1P2 antag)
CCc1c(C)nc2c(OC)cccc2c1SCCC(=O)O	none (no result: MRP resist rev, S1P2 ag, S1P2 antag)
CCCOC(=S)NC(=O)c1sc2ccccc2c1Cl	MRP-1 activ 5.7 (no result: MRP resist rev)
Cc1ccc(OCC(=O)NN=C2c3ccccc3-c3ccccc32)cc1	none (no result: MRP resist rev)
C/C(=N/NC(=O)c1ccc2c(c1)OCO2)c1cccc(NC(=O)C(C)(C)C)c1	S1P2 ag 41 (no result: MRP resist rev)
Cc1c(C(=O)NCc2ccccc2)oc2ccc(S(=O)(=O)N3CCCC3)cc12	none
Cn1nc(CC(=O)NCc2ccc(C(F)(F)F)cc2)c2ccccc2c1=O	S1P2 antag 62
CCOc1cc(/C=N\NC(=O)c2ccc(C)nc2)cc([N+](=O)[O-])c1O	none (no result: MRP resist rev)
COc1cccc(N2C(=O)N(c3ccccc3)C3CS(=O)(=O)CC32)c1 (stereo not drawn)	none (no result: MRP resist rev)
C=CCc1c(C)nc(-c2ccccc2)nc1N/N=C(\C)c1ccc(N)cc1	MRP-1 activ 5.7 (no result: MRP resist rev, S1P2 ag, S1P2 antag)
CCOC(=O)c1cc2c(=O)n3ccccc3nc2n(Cc2ccco2)c1=NC(=O)c1cccnc1	none
CCC(C)NC(=O)C1CCN(c2nc(OC)nc(OC)n2)CC1 (stereo not drawn)	S1P2 ag 22
COc1ccc(-n2ncc3c(=O)n(CC(=O)N4c5ccccc5CC4C)cnc32)cc1 (stereo not drawn)	MRP-1 activ 5.9
N=C(N)SCc1ccccc1Cl	MRP-1 activ 8.6 (no result: MRP resist rev, S1P2 ag, S1P2 antag)
C=CCC(Nc1ccccc1)C12C=CC(O1)C(C(=O)OC)=C2C(=O)OC (stereo not drawn)	S1P2 antag 65
N/C(Cc1ccc(Cl)cc1)=N\OC(=O)c1ccc2ccccc2c1	none
O=C(Cc1coc2ccc3ccccc3c12)N1CCCC1	S1P2 ag 25
CCOC(=O)NN1C(=O)c2ccccc2NC1c1ccccc1 (stereo not drawn)	none (no result: MRP resist rev, S1P2 ag, S1P2 antag)
CCOC(=O)c1cc2c(=O)n3ccccc3nc2n(Cc2ccccc2)c1=N	none
CN1C(=O)/C(=C/c2ccccc2OCc2ccccc2)NC1=S	none (no result: MRP resist rev, S1P2 ag, S1P2 antag)
CN1CCCC(CC2Oc3ccccc3Sc3ccccc32)C1 (stereo not drawn)	none (no result: MRP resist rev, S1P2 ag, S1P2 antag)
N#Cc1nc(-c2cccs2)oc1NCCc1ccccc1	none
CC(C)c1nnc(NC(=O)CSc2ncn[nH]2)s1	MRP-1 activ 4.8
COc1ccc(/C=N\N=C2/SC(CC(=O)O)C(=O)N2c2ccc(O)cc2)cc1OC (stereo not drawn)	none (no result: MRP resist rev, S1P2 ag, S1P2 antag)
CCc1nc(C)c(C#N)c2cc(OC)c(OC)cc12	S1P2 ag 26
COc1cccc(-n2c(SCC(=O)Nc3sc4c(c3C(N)=O)CCC4)nc3ccccc3c2=O)c1	S1P2 ag 19 (no result: MRP resist rev)
CCOC(=O)c1cccc(-n2c(C)nc3ccccc3c2=O)c1	none
Cc1onc(-c2ccccc2Cl)c1C(=O)Nc1sc2c(c1C(N)=O)CCC(C)C2 (stereo not drawn)	MRP-1 activ 4.8
Cc1nc([N+](=O)[O-])c(N2CCN(C)CC2)n1Cc1ccccc1	none
CCCCOC(=O)c1ccc(-c2ccc(/C=N/NC(=S)NCC)o2)cc1	S1P2 ag 23 (no result: MRP resist rev)
COc1ccc(C2C3=C(Nc4ncnn42)c2ccccc2CCC3)cc1 (stereo not drawn)	none
C[C@H](C(=O)C=[N+]=[N-])N1C(=O)c2ccccc2C1=O	MRP-1 activ 12
CCC1SC2=NC(C)=C(C(=O)OC)C(c3cccs3)N2C1=O (stereo not drawn)	MRP-1 activ 5.5
